This note sets out measurements from PubChem BioAssay (NCATS).

The target of assay [1] is T1, Hexokinase-4 (Homo sapiens) + Glucokinase regulatory protein (Homo sapiens) (UniProt P35557+Q14397). The assay can be described thus: qHTS assay for inhibitors of recombinant human GCK-GKRP interaction: ADP-Glo assay (AID 743206).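 Further: plate controls were DMSO plus enzyme for no effect and no enzyme for full effect.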 An outline of the steps:
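GST-GCK and FLAG-GKRP (15 nM each in the dispensed mix, with 2 uM S6P) react with 0.4 mM ATP and 5 mM glucose (final) in Hepes pH 7.6 for 60 min at room temperature. ADP is measured by ADP-Glo luminescence.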
(In qHTS, concentration-response curves come from the screen itself.)

The target in assay [2] is T1, Hexokinase-4 (Homo sapiens) + Glucokinase regulatory protein (Homo sapiens). As to the kind of experiment: qHTS assay for inhibitors of recombinant human GCK-GKRP interaction: HTRF assay (AID 743207).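 Further: 0% = DMSO with GCK present and -100% = DMSO wells lacking GCK.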 The method in brief:
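HTRF read-out (ex 320 nm; 615/665 nm emission) after 60 min RT equilibration of 5 nM GST-GCK, 5 nM FLAG-GKRP, 2 uM S6P, compound and anti-FLAG/anti-GST detection antibodies; signal normalized between DMSO wells with and without GCK.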

Assay [3] can be described thus: qHTS Assay for Identifying Gametocytocidal Compounds (AID 743244). Further: potency means the concentration at half of the fitted maximal effect.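 On max response: on the % scale 0 is the no-effect control and ±100 the full control effect; actives lower the fluorescent signal which means gametocytes are killed.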 As to conditions: P. falciparum 3D7 stage III-V gametocytes, alamarBlue, 72 h; max response: stronger effect = lower value. An outline of the steps:
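Late gametocytes (III–V), P. falciparum 3D7; 72 h drug, then 24 h alamarBlue; resazurin reduction read by fluorescence.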

Assay [4] is described as follows: qHTS profiling of the MIPE4 collection as inhibitors of Plasmodium falciparum (3D7) proliferation (AID 743344; call rule not given here;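 further: scaled between DMSO vehicle wells and 0.29 µM artemisinin as full inhibition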). As to conditions: P. falciparum 3D7 in erythrocytes, SYBR Green DNA fluorescence, 72 h; at 28.5 µM (top of the series) unless noted. An outline of the steps: (§1)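 Erythrocytes infected with P. falciparum (0.3% parasitemia, 2.5% hematocrit) incubated with compounds 72 h at 37 C, 5% CO2. Lysis with saponin/Triton buffer containing SYBR Green I, overnight at room temperature in the dark; DNA fluorescence (485/535 nm) normalised to 0.29 uM artemisinin and DMSO.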

A short description of assay [5]: qHTS profiling of the MIPE4 collection as inhibitors of Plasmodium falciparum (DD2) proliferation (AID 743345; call rule not given here). To be noted: P. falciparum Dd2 in erythrocytes, SYBR Green DNA, 72 h; at 28.5 µM (top of the series) unless noted. An outline of the steps: as §1
Assay [6] can be described thus: qHTS profiling of the MIPE4 collection as inhibitors of Plasmodium falciparum (DD2) proliferation (Rep 2) (AID 743346; call rule not given here). To be noted: P. falciparum Dd2 in erythrocytes, SYBR Green DNA, 72 h; at 28.5 µM (top of the series) unless noted. The method in brief: as §1
The nature of assay [7]: qHTS profiling of the MIPE4 collection as inhibitors of Plasmodium falciparum (HB3) proliferation (AID 743347; call rule not given here;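 further: plate controls were DMSO vehicle wells for no effect and artemisinin wells for full effect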). To be noted: P. falciparum HB3 in erythrocytes, SYBR Green DNA, 72 h; at 28.5 µM (top of the series) unless noted. The method in brief: as §1
The nature of assay [8]: High-throughput drug toxicity screening in the BPDCN cell line Cal-1 (AID 1224825; call rule not given here). As to conditions: Cal-1 BPDCN cell viability, qHTS; at 45.8 µM (top of the series) unless noted. The method in brief:
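Cal-1 cells, 500 per well in phenol-red-free RPMI with 10% FBS, exposed to compounds for 48 hours at 37C, 5% CO2. Viability read by CellTiter-Glo luminescence; percent activity normalized to DMSO (100%) and 9.2 uM bortezomib final (0%).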

Assay [9] in a line: qHTS assay for measurement of the activity of small molecule inhibitors on Zika virus induced Caspase-3 activity in human iPSC derived neural progenitor cells (hNPCs) (AID 1224857). Further: % of control where 0% means no effect; nearly all actives have a fitted effect of over 65% in size. An outline of the steps:
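Caspase-3/7 induction by a 6-hour ZIKV infection was quantified with a luminescent Caspase-Glo 3/7 reagent incubated 30 minutes at room temperature. Compounds were preincubated with hNPCs for 1 hour; inhibition was calculated against uninfected and infected control wells.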

Assay [10] can be described thus: qHTS assay for measurement of the activity of small molecule inhibitors on Zika virus induced Caspase-3 activity in human astrocytoma cells (AID 1224859).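 Further: plate controls were ZIKV-infected untreated cells for no effect and uninfected cells for full effect.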 An outline of the steps:
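In SNB-19 cells plated at 250 cells/well and grown 16-20 h, compounds were applied 1 h before ZIKV (2 FFU/cell). Six hours later caspase-3/7 luminescence was recorded.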

The nature of assay [11]: qHTS Screen of the MIPE 4.0 Collection Against Ewings Sarcoma (RDES) (AID 1259252). Further: nearly all actives have a fitted effect of over 35% in size. Further: potency means the concentration at half of the fitted maximal effect. The method in brief: (§2)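 Dose series incubated 48 h with cells in RPMI plus 5% FBS, glutamine and penicillin/streptomycin; cell viability then quantified via CellTiter-Glo.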
Assay [12] in a line: qHTS Screen of the MIPE 4.0 Collection Against Ewings Sarcoma (TC71) (AID 1259253). Further: nearly all actives have a fitted effect of over 40% in size. Further: potency means the concentration at half of the fitted maximal effect. The method in brief: as §2
A short description of assay [13]: qHTS Screen of the MIPE 4.0 Collection Against Ewings Sarcoma (EW8) (AID 1259255). Further: nearly all actives have a fitted effect of over 35% in size. Further: potency means the concentration at half of the fitted maximal effect.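 On viability: 100% = DMSO-treated cells and 0% = medium-only wells without cells.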 The method in brief: as §2
Assay [14] in a line: qHTS Screen of the MIPE 4.0 Collection Against Ewings Sarcoma (TC32) (AID 1259256). Further: nearly all actives have a fitted effect of over 45% in size. Further: potency means the concentration at half of the fitted maximal effect. An outline of the steps:
as §2

The nature of assay [15]: High-throughput drug toxicity screening in the BPDCN cell line Gen2.2 (AID 1224824; call rule not given here;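 further: cells exposed to compounds for 48 h before reading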). To be noted: Gen2.2 BPDCN cells; at 45.8 µM (top of the series) unless noted. The method in brief:
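CellTiter-Glo luminescence after 48 h compound exposure of Gen2.2 cells; percent activity set with DMSO as 100% and bortezomib (9.2 uM final) as 0%. Cells seeded at 500 per well, RPMI + 10% FBS, 37 °C.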

Assay [16] can be described thus: qHTS assay for cell viability of HEK293 cells (AID 743288). Further: on the % scale 0 is the no-effect control and ±100 the full control effect; nearly all actives have a fitted effect of over 50% in size. As to conditions: ATP luminescence (CellTiter-Glo), 18 h; max response: stronger effect = lower value. The method in brief:
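Environmental chemicals tested in qHTS format against parental HEK293 cells; 18 h treatment, 37 C; read-out ATP luminescence (CellTiter-Glo), 30 min RT development.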

A short description of assay [17]: qHTS assay for cell viability of the p53RE-bla HCT-116 cell line (AID 743292). Further: on the % scale 0 is the no-effect control and ±100 the full control effect; nearly all actives have a fitted effect of over 55% in size. The method in brief:
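Luminescent ATP quantitation (CellTiter-Glo) served as the viability read-out; reagent was added after 16 h compound exposure at 37 C and read after 30 min at room temperature. Cells: p53RE-bla HCT-116, 4,000 per well.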

Values joined by “and” are separate entries in the source; they are usually repeats but may differ in a detail not shown here. Equal values may be shown once. Inconclusive results are not listed. Active and inactive are the calls of the source. Unless noted, the call rests on the fitted dose curve; in most records, active means well fitted curve in the direction sought with a large enough effect; inconclusive means small, poorly fitted or top-dose-only effect, or another doubt; inactive means no such curve, though single readings can be large; an effect the other way counts as inactive or inconclusive.

T1 sequence (P35557 whole entry, looked up): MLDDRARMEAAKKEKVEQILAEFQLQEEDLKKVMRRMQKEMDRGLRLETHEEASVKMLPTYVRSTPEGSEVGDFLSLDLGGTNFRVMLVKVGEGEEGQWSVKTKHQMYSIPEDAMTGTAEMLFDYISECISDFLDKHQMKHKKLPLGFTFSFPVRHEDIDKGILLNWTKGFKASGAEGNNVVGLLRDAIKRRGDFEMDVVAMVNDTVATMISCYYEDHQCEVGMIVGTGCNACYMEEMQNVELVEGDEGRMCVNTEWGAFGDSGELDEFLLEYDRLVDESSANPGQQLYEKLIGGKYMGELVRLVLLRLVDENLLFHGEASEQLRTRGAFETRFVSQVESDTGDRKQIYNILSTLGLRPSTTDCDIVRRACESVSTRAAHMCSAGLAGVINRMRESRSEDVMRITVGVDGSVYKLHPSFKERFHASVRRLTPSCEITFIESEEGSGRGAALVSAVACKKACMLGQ
T1 sequence (Q14397 whole entry, looked up): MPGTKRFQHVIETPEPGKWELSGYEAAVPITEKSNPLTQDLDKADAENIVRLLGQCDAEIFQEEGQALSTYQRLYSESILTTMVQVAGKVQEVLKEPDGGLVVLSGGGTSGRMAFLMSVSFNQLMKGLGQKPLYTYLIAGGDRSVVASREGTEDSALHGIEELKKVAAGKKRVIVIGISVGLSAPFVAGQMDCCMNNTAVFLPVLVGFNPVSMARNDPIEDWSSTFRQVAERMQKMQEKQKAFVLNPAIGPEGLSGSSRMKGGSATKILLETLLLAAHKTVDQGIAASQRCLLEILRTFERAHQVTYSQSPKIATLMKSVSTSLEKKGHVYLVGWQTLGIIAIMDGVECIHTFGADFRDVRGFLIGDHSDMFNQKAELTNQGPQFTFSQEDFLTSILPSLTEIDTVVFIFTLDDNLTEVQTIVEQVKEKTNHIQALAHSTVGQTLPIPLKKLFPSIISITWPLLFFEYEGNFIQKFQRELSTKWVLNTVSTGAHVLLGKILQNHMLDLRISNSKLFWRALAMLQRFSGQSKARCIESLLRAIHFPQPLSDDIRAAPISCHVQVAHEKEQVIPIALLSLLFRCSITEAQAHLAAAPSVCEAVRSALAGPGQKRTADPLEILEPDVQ

Turning to `O=C1c2c(O)ccc(O)c2C(=O)c2c(NCCNCCO)ccc(NCCNCCO)c21`, the Potency result in assay [1], in assay [2], in assay [9], in assay [10] and in [14] was “inactive” in each case. Also, the Potency in assay [3] is 7.94 µM (active) and 1.41 µM (active); in assay [11], 166 nM (active); in [12], 93.5 nM (active); in assay [13], 59 nM (active). The molecule further yielded a parasite growth, % of DMSO control in [4] of 0.962%. The molecule further gave a parasite growth remaining, % of DMSO control (lower = more inhibition) in assay [5] of 1.83%. In [6], the parasite growth, % of control (lower = inhibition) is 5.92%. The growth, % of control in assay [7] is 0.795%. In addition, in assay [8], the viability (% of control) was found to be 2.98%.

Consider `CN1C(C(=O)Nc2ccccn2)=C(O)c2ccccc2S1(=O)=O`, for which the Potency result in [1], in [2] and in assay [9] was “inactive” throughout. For the same molecule, the max response in assay [3] was -1.29% (inactive) and 1.85% (inactive). For the same molecule, in assay [4], the parasite growth, % of DMSO control stood at 77.2%. The molecule further yielded a parasite growth remaining, % of DMSO control (lower = more inhibition) in [5] of 88.2%. In [6], the parasite growth, % of control (lower = inhibition) amounted to 136%. In addition, the growth, % of control in [7] was found to be 90.6%. The cell viability, % of control (lower = more cytotoxic) in assay [15] was 61.5%. Also, the viability (% of control) in assay [8] was found to be 8.08%.

`C[C@](N)(Cc1ccc(O)c(O)c1)C(=O)O`: the Potency result in assay [1], in assay [2], in [17], in [9], in assay [11] and in assay [12] was “inactive” throughout. The Potency result in [13] and in [14] was “inactive” throughout. Besides, the results for the max response in [3] and in [16] were 9.51% (inactive) and -5.13% (inactive), respectively. Also, in [4], the parasite growth, % of DMSO control is 73.9%. The parasite growth remaining, % of DMSO control (lower = more inhibition) in assay [5] amounted to 80%. Moreover, the parasite growth, % of control (lower = inhibition) in assay [6] was 77.2%. The molecule further returned a growth, % of control in assay [7] of 86%. Also, the cell viability, % of control (lower = more cytotoxic) in assay [15] is 46.6%. In [8], the viability (% of control) amounted to 66%.

Regarding `O=C(CCCN1CCC(O)(c2ccc(Cl)cc2)CC1)c1ccc(F)cc1`, in [16], the max response was -20.6% (inactive). In addition, the Potency result in [17] and in assay [9] was “inactive” in each case. Besides, in [15], the cell viability, % of control (lower = more cytotoxic) was 58.3%. Also, the viability (% of control) in assay [8] was determined as 48.3%. Further, the Potency in assay [12] is 18700 nM (active); in assay [14], 20900 nM (active).

Take `CN1C2CCC1CC(OC(=O)C(CO)c1ccccc1)C2` (centres undefined): the Potency result in [1], in assay [2], in assay [9] and in assay [10] was “inactive” throughout. Moreover, in assay [15], the cell viability, % of control (lower = more cytotoxic) came out at 172%. For the same molecule, the viability (% of control) in assay [8] amounted to 113%.

As for `NS(=O)(=O)c1cc2c(cc1Cl)NCNS2(=O)=O`, the Potency entry in assay [2], in assay [17], in [9], in assay [11], in [12] and in assay [13] was “inactive” throughout. Besides, the Potency result in assay [14] was “inactive”. The max response in assay [3] was 6.34% (inactive) and 16.2% (inactive); in assay [16] it was -3.61% (inactive) and 2.79% (inactive). This molecule also gave a parasite growth, % of DMSO control in [4] of 53.2%. Further, the parasite growth remaining, % of DMSO control (lower = more inhibition) in assay [5] stood at 53.5%. The parasite growth, % of control (lower = inhibition) in assay [6] was found to be 39.6%. Further, in [7], the growth, % of control was determined as 40.8%. The cell viability, % of control (lower = more cytotoxic) in [15] came to 159%. Besides, the viability (% of control) in assay [8] came to 125%.

Turning to `Cc1cc(C(C)(C)C)c(O)c(C)c1CC1=NCCN1`, the Potency result in [1], in assay [2], in assay [9] and in assay [10] was “inactive” each time. For the same molecule, the max response in assay [3] is -1.21% (inactive) and 27.5% (inactive). Besides, the parasite growth, % of DMSO control in [4] worked out at 80.6%. For the same molecule, the parasite growth remaining, % of DMSO control (lower = more inhibition) in [5] is 95.8%. In [6], the parasite growth, % of control (lower = inhibition) amounted to 68.6%. The growth, % of control in assay [7] came out at 98.3%. The cell viability, % of control (lower = more cytotoxic) in assay [15] was determined as 97.9%. For the same molecule, the viability (% of control) in assay [8] was found to be 110%.
